Test in all cases: NCI-60 one-dose screen, 48 h (100 = growth as untreated, 0 = no growth, -100 = all killed)
Conditions in all cases: 10 µM

Assay [1] relates to NCI-H23 lung.
Assay [2] has as its system NCI-H226 lung.
In assay [3] the test system is NCI-H322M lung.
Assay [4] has as its system HOP-62 NSCLC.
Assay [5] deals with NCI-H460 lung.
Assay [6] has as its system NCI-H522 lung.
In assay [7] the test system is A549/ATCC NSCLC.
Assay [8] relates to 786-0 renal.
Assay [9] deals with COLO 205 colon.
Assay [10] has as its system DU-145 prostate.

About 83,000 compounds went through this panel and 20% of them were active in at least one assay; those are over-represented in the sample as a whole.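 Assay: single dose, 48 h. Readout: percent growth (0 = no net growth; negative = cell death). Active: <10.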 A number with no mark means an inactive call. Calls of active or inactive are those of the source.

Turning to `COc1cc(-c2cc(/C=C3\C(=O)Nc4ccccc43)[nH]n2)cc(OC)c1OC`, the growth is 56% in assay [1]; 66.3% in assay [2]; 68.6% in assay [3]; 65% in assay [4]; 74.7% in [5]; 64.5% in assay [6]. Further, the growth in [7] is 54.6%; in assay [8], 84.2%; in [9], 32.3%; in assay [10] it was 82.5%.
With `COc1cc(C(=O)/C=C/c2cc(-c3cc(OC)c(OC)c(OC)c3)n[nH]2)cc(OC)c1OC`, the growth is 68.4% in [1]; 36.8% in assay [2]; -8.96% (active) in [3]; -30.1% (active) in assay [4]; 29.7% in [5]; -75.5% (active) in assay [6]. Besides, the growth is 53.6% in assay [7], -71.7% (active) in [8], -88.3% (active) in assay [9] and 4.4% (active) in [10].
On to `N#CCCN1C/C(=C/c2ccccc2)C(=O)/C(=C/c2ccccc2)C1`, for which the growth in [1] was 78.9%; in [2], 69.8%; in [3], 86%; in assay [4], 59.5%; in assay [5] it was 71%; in assay [6] it was -51.6% (active). The growth is 76.6% in assay [7], 34.1% in assay [8], 59.4% in assay [9] and 35.2% in assay [10].
In the case of `CCn1cc(C(=O)O)c(=O)c2cnc(N3CCCC3)nc21`, the growth in assay [1] was 105%; in [2], 94.5%; in [3], 97.3%; in assay [4], 108%; in assay [5], 110%; in assay [6], 101%. Also, the growth in [7] was 96.1%; in assay [8], 92.6%; in assay [9], 111%; in assay [10], 119%.
As to `Cc1ccc(-c2nc(/C=C3/C(=O)N(C)c4ccc(F)cc43)c3ccccn23)cc1`, the growth in assay [1] was 86.5%; in assay [2], 106%; in [3] it was 103%; in assay [4], 77.9%; in [5], 96.7%; in [6], 60.5%. The growth in assay [7] was 94.1%; in assay [8], 107%; in assay [9], 120%; in [10] it was 99.3%.
For `O=C(Nc1ccccc1)Nc1cccc(-n2cc(-c3ccncc3)c(-c3ccc(O)c(Cl)c3)n2)c1`, the growth was 74.2% in assay [1]; 93.8% in assay [2]; 43.3% in [3]; 77.7% in [4]; 25.2% in assay [5]; 51.4% in assay [6]. Moreover, the growth in assay [7] was 35.5%; in assay [8] it was 38.5%; in [9] it was 111%; in assay [10], 71.1%.
For `CCN(CCCCCCN1CC(=O)N(CCCCCCN(CC)Cc2ccccc2OC)CC1=O)Cc1ccccc1OC`, the growth in assay [1] is 60.4%; in assay [2] it was 107%; in [3], 96.5%; in assay [4] it was 79.7%; in assay [5], 75.1%; in assay [6], 76%. In addition, the growth in assay [7] was 85.8%; in assay [8], 74.2%; in assay [9], 54.6%; in assay [10] it was 76.7%.
Regarding `COC(=O)c1c(-c2ccccc2)csc1NC(=O)c1c(-c2ccccc2)noc1C`, the growth in assay [1] was 61.4%; in assay [2], 49.6%; in assay [3] it was 56.6%; in [4], 52.1%; in assay [5] it was -15.3% (active); in assay [6] it was 36.1%. Moreover, the growth in assay [7] is -18.6% (active); in assay [8] it was 24.1%; in assay [9], 60.6%; in assay [10], 39.7%.
On to `Cc1cccc(Cl)c1NC(=O)c1ccc2nc(NC(=O)NC3CCN(C)CC3)sc2c1`, for which the growth in assay [1] is 82.3%; in assay [2] it was 121%; in assay [3], 95.5%; in [4], 63.1%; in assay [5] it was 114%; in assay [6], 83.5%. Further, the growth was 91.5% in [7], 91.2% in [8], 37.4% in [9] and 103% in assay [10].
Regarding `COc1cc(-c2cc(-c3cc4c([nH]c5ccccc54)c(-c4cc(OC)c(OC)c(OC)c4)n3)cc(-c3ccccc3)n2)cc(OC)c1OC`, the growth is 69.1% in assay [1]; 77% in assay [2]; 95% in [3]; 78% in assay [4]; 64.8% in assay [5]; 43.4% in assay [6]. The growth in assay [7] is 42.8%; in assay [8] it was 79.6%; in [9], 84.8%; in [10] it was 97.5%.
As for `O=C(N/N=C/c1ccccc1O)C(O)(c1ccccc1)c1ccccc1`, the growth is 64.1% in assay [1]; 71.1% in assay [2]; 46% in [3]; 59% in assay [4]; 27.4% in assay [5]; 27.9% in [6]. Further, the growth in assay [7] is 52.8%; in [8] it was 61.7%; in assay [9], 35.5%; in assay [10], 59.9%.
Consider `N=C(N)c1ccc(-c2ccc(-c3cccs3)s2)cc1`, for which the growth is 83.8% in assay [1]; 82.3% in assay [2]; 2.2% (active) in [3]; 86.6% in assay [4]; -72.4% (active) in [5]; 76.4% in [6]. The figures for the growth in assay [7], in assay [9] and in assay [10] were -44.8% (active), -96.6% (active) and 0.967% (active), respectively.
Regarding `CCOC(=O)N1C/C(=C/c2ccc(Cl)cc2)C(=O)/C(=C/c2ccc(Cl)cc2)C1`, the growth in assay [1] is 72.1%; in [2] it was 39.3%; in [3] it was 79.2%; in assay [4], 64.7%; in assay [5] it was 77.8%; in [6], 65.5%. Further, the growth in [7] was 61.1%; in assay [8], 65.6%; in [9], 45.3%; in assay [10], 46.3%.
For `COc1ccc(OC)c2c1C(=O)CC2C` (centres undefined), the growth in [1] is 102%; in [2] it was 101%; in assay [3], 96.5%; in [4], 101%; in [5], 104%; in assay [6], 110%. Further, the growth in assay [7] is 103%; in assay [8] it was 108%; in assay [9], 106%; in assay [10], 107%.
In the case of `Cc1cc2ccccc2nc1-c1ccccc1F`, the growth in assay [1] is 109%; in assay [2], 98.9%; in [3], 128%; in assay [4], 94.6%; in assay [5], 107%; in assay [6] it was 122%. For the same compound, the growth is 92.4% in assay [7], 95.1% in assay [8], 110% in [9] and 116% in [10].
Take `Cn1c([N+](=O)[O-])cnc1/C=C1\Oc2ccccc2C1=O`: the growth is -18% (active) in [1]; -7.33% (active) in [2]; 18.6% in assay [3]; -10.3% (active) in assay [4]; -39.5% (active) in assay [5]; -48.5% (active) in assay [6]. Moreover, the growth was -31.4% (active) in assay [7], -10.9% (active) in [8], -64.6% (active) in assay [9] and -8.91% (active) in assay [10].
Regarding `Oc1[nH]c2ccc(Cl)cc2c1/C=c1/ccc2c(c1)N=C(c1cc(F)cc(F)c1)N=2`, the growth is 64% in assay [1]; 86.1% in [2]; 93.2% in [3]; 58.7% in assay [4]; 63.8% in assay [5]; 33.7% in assay [6]. Besides, the growth in assay [7] was 57.4%; in assay [8], 85.9%; in assay [9], 77.1%; in assay [10] it was 81.8%.
`COc1cc(C2CC(c3ccc(Nc4ccnc5cc(Cl)ccc45)cc3)=NN2c2ccc(Cl)cc2)cc(OC)c1OC` (centres undefined): the growth in assay [1] was 74.4%; in assay [2] it was 82.9%; in assay [3], 75.8%; in assay [4] it was 46.8%; in [5], 43.4%; in assay [6], 9.33% (active). For the same compound, the growth in assay [7] is 44.6%; in assay [8], 68.8%; in assay [9], 75.7%; in assay [10], 64%.
With `COc1ccc(-c2nn(-c3cccc(NC(=O)c4ccc(N5CCOCC5)c(C(F)(F)F)c4)c3)cc2-c2ccncc2)cc1Cl`, the growth in assay [1] was 83.2%; in [2], 83.6%; in assay [3] it was 80.3%; in [4], 73.7%; in assay [5] it was 62.1%; in assay [6] it was 41%. Further, the growth in [7] was 54.7%; in assay [8], 37.9%; in assay [9], 54.6%; in assay [10], 91.8%.
Take `COc1cc2cc3c(nc2cc1OC)CCN3Cc1ccc(NC(=O)Nc2cc(C(F)(F)F)cc(C(F)(F)F)c2)cc1`: the growth in [1] was 77.9%; in [2], 92.6%; in [3], 72.5%; in assay [4] it was 97.5%; in [5], 63.3%; in assay [6] it was 51.8%. Moreover, the growth in assay [7] is 52.1%; in [8], 81.4%; in assay [9], 90%; in assay [10], 94.7%.
For `COc1ccc(NC(=O)CSc2nc3ccccc3c(=O)n2CCc2ccccc2)cc1`, the growth in [1] is 92.2%; in [2] it was 93.9%; in assay [3], 81.5%; in assay [4], 48.3%; in assay [5], 75.5%; in assay [6], 105%. The growth in assay [7] is 75.1%; in assay [8], 95.3%; in [9] it was 95.5%; in assay [10], 101%.
With `COc1cc(/C(=C2/O[C@@H]([C@H]3COC(C)(C)O3)[C@H]3OC(C)(C)O[C@@H]23)c2ccc3ccccc3c2)cc(OC)c1OC`, the growth is 46.2% in assay [1]; 66.9% in [2]; 55.1% in [3]; 48% in assay [4]; 43.4% in [5]; 8.05% (active) in assay [6]. The growth was -9.4% (active) in [7], -1.42% (active) in assay [8], 66.9% in assay [9] and 2.86% (active) in assay [10].
As to `COc1ccccc1CNCCCN1C(=O)c2ccc3c4c(ccc(c24)C1=O)C(=O)N(CCCN)C3=O`, the growth is -34.7% (active) in assay [1]; 47.3% in [2]; -30.7% (active) in assay [3]; 18.7% in assay [4]; -50.8% (active) in assay [5]; -79.1% (active) in assay [6]. The growth in assay [7] is -28% (active); in [8], 4.32% (active); in assay [9], -87.5% (active); in [10], -95.6% (active).
For the compound `CCCCCCCCN(CCCCCCCC)CCCCCCCCCN1CCCc2cc(OC)ccc21`, the growth in assay [1] is 63.4%; in assay [2] it was 89.7%; in [3], 95.5%; in [4] it was 85%; in assay [5], 102%; in assay [6] it was 79.4%. In addition, the growth was 97.2% in [7], 98.3% in [8], 87.8% in assay [9] and 105% in [10].
Consider `CCOC(=O)N1C=CC2C=CC1C1C=CC=CC2N1C(=O)OCC` (centres undefined), for which the growth is 108% in [1]; 91% in assay [2]; 106% in assay [3]; 106% in assay [4]; 103% in assay [5]; 89.3% in [6]. For the same compound, the growth in assay [7] was 94.8%; in [8] it was 105%; in assay [9], 117%; in assay [10], 112%.
For the compound `COc1ccc(-c2cc(-c3ccc(N(C)C)cc3)c(C#N)c(N3CCCC3)n2)cc1`, the growth in assay [1] was 93.6%; in assay [2], 82.5%; in assay [3], 92.3%; in assay [4], 99.7%; in assay [5], 69.9%; in [6] it was 69.4%. The growth is 77.2% in assay [7], 95.6% in assay [8], 65.9% in assay [9] and 86.8% in [10].
In the case of `CCCCCCCC(C)NCCO` (centres undefined), the growth in assay [1] was 102%; in [2], 97.4%; in assay [3] it was 88.9%; in assay [4], 99.3%; in assay [5], 106%; in assay [6] it was 84.9%. Also, the growth in [7] is 93.5%; in assay [8], 94.7%; in assay [9], 107%; in assay [10], 106%.

Source of the values: PubChem BioAssay (NCI).
